S2 tox: cell viability loss in ATXN counter-screen | S2 cells (HEK-293 line with an ATXN2-luciferase reporter) viability, CellTiter-Fluor protease fluorescence, 24 h | Potency, µM (highest dose often 56.7 µM), most hits filed as cytotoxic | hit rate 0.49% among 400,000; also: potency is read from the fitted curve at half-maximal effect; nearly all actives have a fitted effect of over 40% in size
IL1B secr inh: blocks inflammasome-driven IL-1 beta release. THP-1 LPS/ATP IL-1B secretion, AlphaLISA, 16 h; hits give low values. activity change, % at 57.5 µM. hit rate 4.7% among 360,000; in the data active = activity change below about -50%; inconclusive = mostly about -30% to -49%; also: % is scaled to controls: 0 for no effect and ±100 for the full control effect
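THP-1 cells pretreated 1 hr with compounds (up to 57.5 uM final), then stimulated with LPS (250 ng/mL final) plus ATP (1.25 mM final); secreted IL-1B measured by AlphaLISA after 16 hr, decreased signal indicating inhibition.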
USP2a block: blocks human ubiquitin-specific protease USP2a; O75604; USP2 core, Ub-CHOP2 coupled fluorogenic reporter, 485/531; Potency, µM (highest dose often 38.3 µM), for the others: at the top dose activity change, negative = inhibition, actives largely listed as inhibitors; hit rate 0.01% among 330,000; AID 463254;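 also: potency is read from the fitted curve at half-maximal effect; plate controls were DMSO wells for no effect and full inhibition by NEM control for full effect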
Target sequence (O75604 whole entry, looked up): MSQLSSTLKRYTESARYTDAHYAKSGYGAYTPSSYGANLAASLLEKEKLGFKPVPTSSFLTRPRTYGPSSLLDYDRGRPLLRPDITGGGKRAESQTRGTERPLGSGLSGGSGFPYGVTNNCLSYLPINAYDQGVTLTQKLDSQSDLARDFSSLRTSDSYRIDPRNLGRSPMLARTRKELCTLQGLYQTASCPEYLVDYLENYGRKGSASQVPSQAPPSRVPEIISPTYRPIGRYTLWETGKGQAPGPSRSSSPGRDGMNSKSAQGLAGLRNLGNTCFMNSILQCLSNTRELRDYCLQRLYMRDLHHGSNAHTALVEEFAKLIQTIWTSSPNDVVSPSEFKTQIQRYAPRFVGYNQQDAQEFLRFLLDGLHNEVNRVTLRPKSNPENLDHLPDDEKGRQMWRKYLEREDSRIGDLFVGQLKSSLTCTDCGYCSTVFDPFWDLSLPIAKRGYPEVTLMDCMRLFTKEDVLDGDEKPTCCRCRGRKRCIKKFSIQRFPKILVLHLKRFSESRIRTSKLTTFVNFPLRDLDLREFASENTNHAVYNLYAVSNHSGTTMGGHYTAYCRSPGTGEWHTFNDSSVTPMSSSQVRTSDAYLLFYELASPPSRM
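Cell-free coupled assay: 10nM USP2 core preincubated 30min RT with compound in Tris-HCl pH 8.0/CaCl2/CHAPS buffer, then 25nM Ub-CHOP2 and 25nM reporter substrate; fluorescence (Ex 485/Em 531) read after 60min RT, normalized to NEM inhibition, concentration-response curves fitted.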
USP1-UAF1 inh: blocks the human USP1/UAF1 deubiquitinase complex; O94782; recombinant USP1/UAF1, Ub-Rhodamine cleavage fluorescence; Potency, µM (highest dose often 57.1 µM), inactives show at the top dose activity change, negative = inhibition, usual class: inhibitors; hit rate 0.23% among 390,000; also: potency is read from the fitted curve at half-maximal effect; % is scaled to controls: 0 for no effect and ±100 for the full control effect; nearly all actives have a fitted effect of over 60% in size
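USP1/UAF1 complex at 1 nM was preincubated with compound for 15 min at room temperature, then Ub-Rho substrate (150nM final) was added. Fluorescence (480/540 nm) was read kinetically, 6 reads every 60 seconds.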
ATXN2 expr inh: reduces ATXN2 reporter expression in HEK-293 cells; AID 1745845; hit rate 0.72% among 360,000; Potency, µM (top dose mostly 57 µM), inactives show at the highest dose activity change, negative = inhibition, usual class: inhibitors; HEK-293 ATXN2-luciferase reporter, luminescence, 24 h; also: potency is read from the fitted curve at half-maximal effect; % is scaled to controls: 0 for no effect and ±100 for the full control effect; nearly all actives have a fitted effect of over 55% in size
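qHTS (up to 57 uM final) was run with 24 h compound exposure of reporter cells at 37 °C. Each well was multiplexed: SteadyGlo luminescence measured ATXN2-luciferase expression after a fluorogenic Gly-Phe-AFC viability readout (25 uM final).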
Numbers without * were called inactive; i = inactive; ? = inconclusive; / = no result shown; [ ] = dose if it differs, or a comment. Rows were chosen to be rich in hits. Some 4.8% of all compounds tested hit in one or more screens of this group. Unless noted, calls follow the shape of the dose curve; as a rule, active = well fitted curve in the direction sought with a large enough effect; inconclusive = small, poorly fitted or top-dose-only effect, or another doubt; inactive = no such curve, though single readings can be large; an effect the other way counts as inactive or inconclusive.

SMILES	S2 tox	IL1B secr inh	USP2a block	USP1-UAF1 inh	ATXN2 expr inh
COc1cc(-c2ccc(N=Nc3ccc4c(S(=O)(=O)O)cc(S(=O)(=O)O)c(N)c4c3O)c(OC)c2)ccc1N=Nc1ccc2c(S(=O)(=O)O)cc(S(=O)(=O)O)c(N)c2c1O	i	/	/	/	/
O=C(Nc1ccc(N=Nc2ccccc2)c(NC(=O)C2CCCO2)c1)C1CCCO1 (centres undefined)	i	-83*	1%	-12%	-37%
CC(C)OC(=O)c1cc(NC(=S)Nc2ccc([N+](=O)[O-])cc2)cc(C(=O)OC(C)C)c1	/	-101*	0%	-28%	?
N#Cc1nc(NCC(F)F)nc(Nc2cc(F)cc(F)c2)n1	?	/	0%	/	11µM*
Cc1c(C(=O)N2CCOCC2)sc2ncnc(N3CCc4ccccc4C3)c12	i	-17	1%	-17%	-3%
CCCCN(C(=O)CCC(=O)Nc1cc(C)on1)C(C(=O)NC1CCCC1)c1ccc(F)cc1 (centres undefined)	i	-77*	0%	-6%	-4%
CCOC(=O)C1(CCOC)CCN(Cc2nc(-c3cccs3)oc2C)CC1	i	18	0%	1%	-13%
CCCCNc1c(-c2ccc(-c3ccc(C(C)=O)cc3)c(OC)c2)nc2cc(C)ccn12	i	-51*	0%	-33%	?
COc1ccc(-c2cc(NC=O)c3ncc(-c4cnn(C)c4)n3c2)cc1	/	0	/	/	-22%
C=CCOc1c(CNC2CCCC2)cc(Cl)cc1OC	i	-72*	2%	-18%	-15%
O=C(CCc1ccccc1)Nc1ccc(F)c([N+](=O)[O-])c1	i	-94*	-1%	-15%	-18%
Clc1ccccc1/C=N/NC1=Nc2cccc3cccc1c23	13µM*	-20	10%	-4%	-35%
COc1ccc(C(NC(=O)C2CCN(CCOc3ccc(Cl)cc3Cl)CC2)c2cccs2)cc1 (centres undefined)	?	-21	/	/	-24%
O=c1[nH]cnc2scc(-c3ccccc3)c12	i	-17	-1%	-2%	1%
Cc1ccc(-c2[nH]ncc2/C=N/n2c(COc3ccccc3C)nc3ccccc3c2=O)cc1	/	-99*	-9%	-17%	28µM*
COC(=O)[C@@H]1[C@H]2C[C@@H]3c4[nH]c5ccccc5c4CCN3C[C@@H]2CC[C@@H]1O	/	/	/	/	11%
N=C1SC(c2ccccc2)C(=O)N1c1ncc(Cc2ccccc2Cl)s1 (centres undefined)	/	12	-17%	-19%	18µM*
Oc1ccc(Cl)cc1N=Cc1sc2ccccc2c1Cl	i	-23	1%	-9%	-11%
Cc1cc(N2CCOCC2)nc2ccc(NC(=O)CCC(=O)N3CCN(c4cccc(C(F)(F)F)c4)CC3)cc12	?	-77*	-28%	-15%	-10%
CSc1ccccc1OCc1cc(C(=O)NC(C)Cc2cccc(C)n2)no1 (centres undefined)	i	-57*	-1%	-11%	10%
O=C(O)Cc1ccc2c(c1)C(=O)c1ccccc1CO2	i	/	/	/	11%
CCCCN1C(=O)C2Cc3c([nH]c4ccccc34)CN2C1=S (centres undefined)	/	-88*	0%	25µM*	-6%
CC(=O)c1ccc(NC(=O)CSc2ccsc2[N+](=O)[O-])cc1	i	-13	1%	-3%	/
Cn1c(-c2ccsc2)c(-c2cccs2)c2cc(Br)ccc21	i	10	-1%	?	7%
Cc1cccc(Oc2ccc(S(=O)(=O)N3CCCCC3)cc2N)c1	i	27	-8%	-16%	/
SMILES	S2 tox	IL1B secr inh	USP2a block	USP1-UAF1 inh	ATXN2 expr inh
CC(C)c1ccc(C(C)NCCS(=O)(=O)c2ccc(Br)cc2)cc1 (centres undefined)	i	-99*	2%	-18%	-21%
Nc1nc(-c2ccc(Br)cc2)c(S(=O)(=O)c2ccccc2)s1	i	-69*	5%	-8%	1%
NC1=NC[C@H](Cc2ccc(O)cc2)N1CCc1cc(C(F)(F)F)cc(C(F)(F)F)c1	i	10	9%	-31%	9%
CCOC(=O)c1ccc(N=c2ssnc2Cl)cc1	i	-89*	3%	-4%	2%[11.3 µM]
COc1ccc(Nc2nc(N3CCOCC3)nc(N3CCOCC3)n2)cc1	i	-10	2%	-2%	/
c1ccc(CNc2nc(NCc3cccs3)nc3ccsc23)cc1	?	-57*	/	/	-7%
NC(N)=NN=C1c2ccccc2-c2ccccc21	i	-64*	1%	-18%	-23%
O=S(=O)(N=Cc1c(O)ccc2ccccc12)c1cccs1	/	/	/	/	47%
CNC(=O)[C@@H]1C[C@H](Sc2nc3ccccc3[nH]2)CN1Cc1ccccc1C(F)(F)F	i	/	/	/	/
CC[n+]1c(/C=C(\C)SC)sc2ccccc21	i	26	2%	-6%	-24%
CN(C)/C=N/c1nc2nccc(-c3cccc(Cl)c3)n2n1	i	-52*	1%	-14%	-1%
O=C(CCc1cccnc1)NCC1Cc2cccc(-c3ncccn3)c2O1 (centres undefined)	i	/	/	/	/
CN1CCS/C1=C\C=C1/SC(=S)N(CC(=O)O)C1=O	i	-15	?	25µM*	-24%
CC(C)Oc1ccc(-c2nc(NCC3CCCO3)c3ccccc3n2)cc1 (centres undefined)	i	-79*	-2%	-6%	2%
COc1ccc(/C=C(\NC(=O)c2ccccc2)C(=O)N2CCN(C)CC2)cc1OC	i	9	5%	-19%	1%
Cc1cc(F)cc(-c2cc(C(=O)NCc3ccccn3)[nH]n2)c1	i	-86*	/	/	7%
CCN1C(=O)/C(=C/C=C2/SCCN2C)SC1=S	i	?	12%	25µM*	56%
Cc1sc2ncnc(N3CCN(Cc4ccccc4)CC3)c2c1-c1ccccc1	i	-56*	1%	-20%	-28%
CCN1CCCC1Cn1cnc2c([nH]c3ccc(C)cc32)c1=O (centres undefined)	i	-58*	-2%	-12%	-4%
C[C@H](CO)N1C[C@H](C)[C@@H](CN(C)Cc2ccc3c(c2)OCO3)Oc2c(NC(=O)C3CCCCC3)cccc2C1=O	?	?	7%	-33%	-22%
CCSc1nc(N)c(C#N)c(-c2ccccc2Cl)c1C#N	?	11	4%	-20%	-29%
O=C(NCC(=O)N1CCN(C/C=C/c2ccccc2)CC1)c1ccc(OC(F)F)cc1	i	-24	-1%	-6%	-29%
CC(C)NC(=O)NC(=O)CSc1nnc(-c2c[nH]c3ccccc23)o1	i	-9	-1%	-9%	4%
CC(=O)c1cccc(Nc2nc(-c3cccc([N+](=O)[O-])c3)cs2)c1	?	-1	0%	-14%	5%
CC1CCN(C(=O)c2ccc(S(=O)(=O)Cc3cccc(F)c3)c([N+](=O)[O-])c2)CC1	i	-86*	2%	-22%	-8%

Screening data as filed in PubChem BioAssay.
